This passage reports growth results from PubChem BioAssay (NCI).

Where “and” joins values, the source holds several entries; their conditions need not be identical. Equal entries are not always repeated. About 83,000 compounds went through this panel and 20% of them were active in at least one assay; those are over-represented in the sample as a whole.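 Activity criterion: percent growth below 10, measured after cells in 96-well plates were exposed to a single compound concentration for 48 hours.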 Unmarked numbers belong to inactive results. Calls of active or inactive are those of the source.

The subject of the experiment is HL-60(TB) leukemia. Briefly: NCI-60 one-dose screen, 48 h (100 = growth as untreated, 0 = no growth, -100 = all killed). The conditions noted are these: 10 µM unless noted.
`CCNC(=S)NNC(=O)c1cc2ccc1CCc1ccc(cc1)CC2`: the growth was 100%.
As for `Nc1n[nH]c2ccc([C@H]3[C@@H]4C5CCC(C5)[C@@H]4c4c(ccc5[nH]ncc45)N3S(=O)(=O)C3CC3)cc12` (some centres undefined), the growth was -19.6% (active).
For `BrC/C=C/C[P+](c1ccccc1)(c1ccccc1)c1ccccc1`, the growth was 9.15% (active).
On to `COc1ccc(S(=O)(=O)N2CCCCCC2)cc1NC(=O)c1[nH]c(C)c2c1CCCCC2=O`, for which the growth is 7.56% (active).
In the case of `O=C(Nc1ccc2ncnc(Nc3ccc(F)c(Cl)c3)c2c1)c1ccccc1`, the growth was 82.2%.
For `O=C(CN1C(=O)CCC1=O)Nc1ncc(Cc2ccc(F)cc2)s1` the value was 98.2%; for `CN(C)CCn1c(=O)c2c3cc4c(cc3n(CCN(C)C)c2c2ccc(Cl)cc21)OCO4`, 19.5%.
`CC(C)CNC(=O)c1ccccc1C(=O)NC1(C(=O)NCC(C)C)CCCC1`: the growth was 92.9% and 97.4%.
For `O=C(NCc1ccccc1)Nc1ccccc1CNc1nc(Nc2ccc(OCCN3CCCC3)cc2)ncc1Cl` the value was 62.4%.
As to `O=c1cc(-c2cccnc2)oc2c1ccc1ccccc12`, the growth was 83.4%.
`COc1ccc(C)cc1NC(=O)SC(C)C`: the growth was 94.7% [100 µM].
Regarding `CN([O-])c1nc(N(C)[O-])nc(N2CCOCC2)n1.CN([O-])c1nc(N(C)[OH2+])nc(N2CCOCC2)n1.[Fe+3]`, the growth was 93.8% [100 µM].
As to `Cc1onc(-c2ccccc2)c1C(=O)N/N=C/c1cc(Cl)cc(Cl)c1O`, the growth is 15.7%.
`CN1C(=O)N(C)C2C1NN=c1s/c(=C\c3cccnc3)c(=O)n12` (centres undefined): the growth was 82.7%.
